Source: PubChem BioAssay AID720485 (Milwaukee Institute for Drug Discovery, 2013)
The other results are listed elsewhere or left out. Unmarked numbers belong to inactive results.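 Rule for the calls: active = percent inhibition of 50% or more; inactive = the rest.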

Tested on: Hepatitis C virus NS3 helicase
Experiment: HCV NS3 helicase inhibitors, retest, confirmation, biochemical, fluorescence polarization, ChemBridge library (AID 720485)
Details: NS3h binding to Cy5-dT15 DNA, at 100 µM, active compounds read high

With CCOc1cc(C=C2C(=O)NC(=O)NC2=O)cc(Br)c1OCCOc1ccccc1C the inhibition was 23.5%.
